The list is not random: actives were taken first. Their share in the collection is about 3.3%.
Sm TGR block = qHTS Assay for the Inhibitors of Schistosoma Mansoni Peroxiredoxins | AID 485364, 2010 | Schistosoma mansoni thioredoxin glutathione reductase (TGR), Q962Y6 | purified TGR, DTNB reduction, TNB absorbance 405 nm | actives 3% (n = 360,000) | Potency, µM (series often up to 114 µM), for inactives: at the highest dose activity change, negative = inhibition, usual class: inhibitors; also: nearly all actives have a fitted effect of over 60% in size
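TGR 20 nM + NADPH 100 uM (dispensed conc.), cpd preinc 15 min RT; start with NADPH (500 uM addition) then DTNB (15 mM addition). Kinetic TNB absorbance, 405 nm filter. Four-parameter Hill fit across titration.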
AmpC inh no detg = qHTS Inhibitors of AmpC Beta-Lactamase (assay without detergent) | P00811 | AmpC nitrocefin hydrolysis, absorbance 480 nm, 0.0001% Triton | Potency, µM (top dose mostly 57.1 µM), for the others: top-dose activity change, negative = inhibition, usual class: inhibitors | actives 0.52% (n = 330,000) | AID 485341, 2010;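 also: plate controls were no compound for no effect and no enzyme for full effect; nearly all actives have a fitted effect of over 20% in size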
Target sequence (P00811 whole entry, looked up): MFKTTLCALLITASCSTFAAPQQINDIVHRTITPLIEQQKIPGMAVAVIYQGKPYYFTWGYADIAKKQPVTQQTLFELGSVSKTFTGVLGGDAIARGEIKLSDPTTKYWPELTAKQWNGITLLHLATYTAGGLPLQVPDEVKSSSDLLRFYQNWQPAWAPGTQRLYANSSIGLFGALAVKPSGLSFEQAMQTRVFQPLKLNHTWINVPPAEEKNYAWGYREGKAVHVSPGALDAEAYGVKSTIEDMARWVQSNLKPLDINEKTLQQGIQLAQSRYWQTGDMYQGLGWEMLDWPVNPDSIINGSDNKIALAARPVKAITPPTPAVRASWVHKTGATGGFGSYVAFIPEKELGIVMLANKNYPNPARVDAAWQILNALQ
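20 mM phosphate pH 7.0 + 0.01% (detergent screen) or 0.0001% Triton X-100; 5.3 nM AmpC reagent; cpd preinc 15 min RT; nitrocefin (800 uM stock) to start; A480 q20 s × 4 min; Activity was normalised to no-enzyme and no-compound control wells.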
AmpC inh detg = qHTS Inhibitors of AmpC Beta-Lactamase (assay with detergent). AmpC hydrolysis of nitrocefin, absorbance 480 nm, 0.01% Triton. P00811. Potency, µM (titrated, usually from 114 µM), without a hit: top-dose activity change, negative = inhibition, hits mostly inhibitors. actives 0.041% (n = 370,000);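 also: 0% = no-compound wells and -100% = no-enzyme wells; nearly all actives have a fitted effect of over 25% in size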
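AmpC (5.3 nM in the dispensed reagent) in 20 mM phosphate pH 7.0 with 0.01% (detergent screen) or 0.0001% Triton X-100 was preincubated with compounds for 15 min at room temperature. Nitrocefin was then added from an 800 uM solution, and hydrolysis was followed at 480 nm.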
An asterisk follows results filed as active; ? = inconclusive; . = not tested or not shown; ! = not active in a repeat; [ ] = dose if it differs, or a comment. Calls follow the shape of the dose curve; as a rule, active = well fitted curve in the direction sought with a large enough effect; inconclusive = small, poorly fitted or top-dose-only effect, or another doubt; inactive = no such curve, though single readings can be large; an effect the other way counts as inactive or inconclusive. Unless noted, % is scaled to controls: 0 for no effect and ±100 for the full control effect; potency is read from the fitted curve at half-maximal effect.

SMILES	Sm TGR block	AmpC inh no detg	AmpC inh detg
CCCCN(C(=O)c1cc(-c2ccco2)nc2ccccc12)c1c(N)n(CCCC)c(=O)[nH]c1=O	3.5µM*	-28%	?
CCOc1ccc(C2C(C(=O)Nc3ccc(OC)cc3)=C(C)Nc3nc(SCc4ccc(Cl)cc4)nn32)cc1 (configuration not stated)	7%	.	1%
CN(C)S(=O)(=O)c1ccc(N2CCCC2)c(C(=O)N2CCC(C(N)=O)CC2)c1	-2%	0%	0%
c1cncc(C2CCCCN2)c1 (configuration not stated)	-1%	-14%	2%
COc1ccccc1N1CCN(CC(=O)c2c(C)[nH]c3ccccc23)CC1	32µM*	18%	-21%
O=C(CCn1c(=O)c2sccc2n(Cc2cc(=O)n3ccccc3n2)c1=O)NCc1ccco1	-9%	-3%	1%
Cc1oc(-c2ccc(Cl)cc2)nc1CS(=O)CC(=O)NCCCN1CCOCC1 (configuration not stated)	-28%	8%	1%
O=C(Nc1c2c(nn1-c1ccc([N+](=O)[O-])cc1)CS(=O)(=O)C2)c1ccco1	-5%	-20%	1%
Oc1cccc(CN2CCCCC2)c1	-7%	-18%	?
CCc1ccccc1NC(=O)C1CCN(S(=O)(=O)c2ccc3c(c2)N(C(C)=O)CCO3)CC1	-13%	54%	1%
CSCCC(NC(=O)c1ccccc1Br)C(=O)N1CCN(C(C)=O)CC1 (configuration not stated)	-33%	-14%	-1%
COc1cccc(C(C(=O)NCC2CCCO2)N(C(=O)Cn2nnc3ccccc32)c2ccc(NC(C)=O)cc2)c1 (configuration not stated)	6%	5%	?
Cc1ccc(S(=O)(=O)Nc2ccc3cn[nH]c3c2)cc1	3%	-14%	-17%
O=C(NCc1ccco1)c1ccccc1-c1ccccc1	?	-7%	-12%
CCCC[C@]12Cc3cc(OC)c(OC)cc3C(O1)c1c(cc(-c3ccccc3)oc1=O)O2	-33%[22.9 µM]	-15%[11.4 µM]	-7%[22.9 µM]
CC(C)Oc1cccc(C(=O)NC(=S)Nc2cccc(NC(=O)c3ccccc3Cl)c2)c1	-11%	3.2µM*	-19%
CC(=NNC(=O)c1cccc(S(=O)(=O)N2CCOCC2)c1)c1ccccc1	.	-14%	.
O=C(CCl)c1ccc2c(c1)CCN2C(=O)C1CC1	7.1µM*	-27%	-4%
COC(=O)CCC(=O)OC1(C)C(=O)C=C2C=C(C3CC3)N(Cc3ccco3)C=C2C1=O (configuration not stated)	32µM*	58%	0%
Cc1ccc(S(=O)(=O)N2CCSC2c2ccco2)cc1 (configuration not stated)	45µM*	-41%	?
O=C(N/N=C/c1ccc([N+](=O)[O-])s1)C(O)c1ccccc1 (configuration not stated)	32µM*	-5%	7%
CCc1ccc(-c2nc(CS(=O)CC(=O)NCCCN3CCC(C)CC3)c(C)o2)cc1 (configuration not stated)	-23%	74%	-2%
COC(=O)c1cc(=O)n(CCc2ccc(OC)cc2)c(=Nc2ccc(F)c(Cl)c2)s1	2%	-6%	-5%
O=[N+]([O-])c1ccc(C23CC4CC(CC(O)(C4)C2)C3)cc1	10%	-6%	2%
Cc1nnsc1S(=O)c1ccc(Cl)cc1 (configuration not stated)	-3%	-11%	?
SMILES	Sm TGR block	AmpC inh no detg	AmpC inh detg
CCCNS(=O)(=O)c1ccc(OCC(=O)NCc2ccco2)cc1	-31%	-16%	?
COc1cccc(CNC(=O)c2ccc(CS(=O)Cc3ccc(Cl)cc3)o2)c1 (configuration not stated)	-22%	.	14%
COc1cc(OC)cc(-c2c(C#Cc3ccsc3)c3cc(-c4ccc(C(N)=O)cc4)ccc3n2C)c1	28µM*	-32%	2%
O=c1[nH]c2cc3c(cc2cc1CN(Cc1cccs1)Cc1nnnn1Cc1ccco1)OCCO3	11µM*	-22%	?
COc1c(-c2ccc(O)c(O)c2)oc2cc(O)cc(O)c2c1=O	28µM*	-51%	0%
C/C(=N\NS(=O)(=O)c1ccccc1)c1ccccc1	-7%	-21%	0%
COC(=O)c1cc(=O)n(CCc2ccccc2)c(=Nc2ccc(F)cc2)s1	5%	0.71µM*	-15%
COCCCn1c(-c2ccco2)nc2ccccc2c1=O	0%	-10%	-15%
O=C(Nc1cccc(C(=O)O)c1)/C(=C\c1ccco1)NC(=O)c1ccc(Br)o1	50µM*	-17%	-2%
COc1cc(NC(=S)N2CCCC2)cc(OC)c1	0%	4%	-7%
CN(CC(=O)Nc1ccccc1Cl)C(=O)COC(=O)c1cc([N+](=O)[O-])ccc1N1CCOCC1	-8%	42%	?
O=[N+]([O-])c1ccc(Sc2ncccn2)c([N+](=O)[O-])c1	10µM*	-6%	-6%
c1cncc(-c2nc3ccccc3[nH]2)c1	6%	-16%	-11%
CC1CCN(C(=O)CCCOc2ccc(Cl)cc2)CC1	9%	69%	1%
N#Cc1c(NC(=O)CSc2nnc(-c3ccco3)n2-c2ccccc2)sc2c1CCC2	56µM*	-45%	-7%
OCCN1CCN(c2ncnc3nc[nH]c23)CC1	4%	45µM*	?
O=C1C(NS(=O)(=O)c2ccc(Br)cc2)=C(N2CCCCC2)C(=O)c2ccccc21	-18%	-28%	3%
O=C(NCCc1ccccc1)C1(c2cccs2)CCOCC1	2%	.	3%
CCN1CCN(c2nnc(-n3cccc3C(=O)NCc3ccccc3OC)s2)CC1	6%	.	4%
COc1ccc(CCNC(=O)CCc2cn(C)c3ccccc23)c(OC)c1OC	6%	45%	-4%
CCOc1ccc(Nc2nnc(-n3nc(C)cc3C)c3ccccc23)cc1	1%	.	-1%
CCOC(=O)c1nc(NNC(=O)c2ccc([N+](=O)[O-])cc2)sc1C	?	-24%	-2%
CCOc1ncccc1C(=O)OCC(=O)c1cccc(Br)c1	5%	-3%	1%
ClCc1ncc(-c2ccc(Cl)cc2)o1	25µM*	-3%[11.4 µM]	-10%
O=C(NCc1ccc(Cl)cc1)C(=O)NCC(c1cccnc1)N1CCN(c2ccccc2)CC1 (configuration not stated)	-1%	.	0%
Cc1ccc(NC(=O)c2cc(-c3ccc(C)c(C)c3O)n[nH]2)cc1C	11%	-23%	-17%
O=C1NCCN(Cc2ccc(F)cc2)C1CC(=O)N1CC=C(c2ccccc2)CC1 (configuration not stated)	35µM*	35%	4%
Cc1[nH]c(=S)c(C#N)c(C)c1CCC#N	-22%	-14%	4%
COc1ccc(OC)c(C2C(C(C)=O)=C(O)C(=O)N2CCN2CCOCC2)c1 (configuration not stated)	?	54%	?
Cc1ccc(NC(=O)CS(=O)Cc2nc(-c3ccc(C)cc3)oc2C)cc1 (configuration not stated)	-23%	35%	-4%

Source: PubChem
